Where “and” joins values, the source holds several entries; their conditions need not be identical. Equal values may be shown once. Records with an inconclusive call do not appear. The source holds several records for some structures; these can differ, active in one and inactive in another. Calls of active or inactive are those of the source. The calls were made as follows, unless noted: active = hit-call score of the fitted dose curve at least 0.9, where 1 is the maximum; inconclusive = response in the unintended direction; inactive = score below 0.9.
Key:
[1] = ATG_M_19_TRANS: Attagene TRANS-FACTORIAL HepG2 Assay for M19 Transcription Factor (Internal Marker) (AID 2282974); settings: HepG2 Attagene TRANS-FACTORIAL M19 internal marker reporter
How it was run: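 Fluorescence of 6-FAM-labelled reporter cDNA fragments, separated by capillary electrophoresis, served as the readout. These derived from HepG2 cells carrying transfected GAL4-UAS reporter units after 24 h dosing, with DMSO as negative control.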

[2] = molecular target: Oxysterols receptor LXR-beta (Homo sapiens) (UniProt P55055); experiment: ATG_LXRb_TRANS: Attagene TRANS-FACTORIAL HepG2 Assay for human Liver X Receptor beta (LXRb) (AID 2282981); settings: HepG2 Attagene TRANS GAL4-LXRb reporter, mRNA
How it was run: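 HepG2 cells transiently transfected with multiple reporter transcription units carrying chimeric NR-Gal4 proteins acting on GAL4-UAS reporters; compound exposure 24 h. Reporter mRNA quantified by RT-PCR, 6-FAM labelling, HpaI digestion and capillary electrophoresis; gain of signal versus DMSO.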

[3] = molecular target: human Peroxisome Proliferator-activated Receptor alpha (PPARa), PPARA (gene 5465) (UniProt Q07869); experiment: ATG_PPARa_TRANS: Attagene TRANS-FACTORIAL HepG2 Assay for human Peroxisome Proliferator-activated Receptor alpha (PPARa) (AID 2283001)
How it was run: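 HepG2 cells transiently transfected with multiplexed GAL4-UAS reporter units and chimeric NR-Gal4 constructs were dosed for 24 h. Reporter mRNA was measured by RT-PCR with fluorescent labelling and capillary electrophoresis; gain of signal fitted against DMSO.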

[4] = ACEA_ER_AUC_viability: ACEA Biosciences xCELLigence Real-Time Cell Analysis on Estrogen Receptor Agonism for Viability (AID 2283782);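 also: continuous compound exposure with impedance area under curve over 80 h; hit means loss of impedance signal meaning reduced cell growth or viability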
How it was run: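 T-47D human breast cells in phenol red-free RPMI1640 with 10% charcoal-stripped FBS were dosed with an 8-point 1:4 dilution series from 100 uM top final concentration, in duplicate. Impedance-based growth was followed for 80 h; AUC analysed versus DMSO.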

[5] = molecular target: human RAR-related Orphan Receptor gamma (RORg), RORC (gene 6097) (UniProt P51449); experiment: ATG_RORg_TRANS: Attagene TRANS-FACTORIAL HepG2 Assay for human RAR-related Orphan Receptor gamma (RORg) (AID 2283011)
How it was run: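 Reporter transcripts from a transfected RORg-GAL4 chimera in HepG2 cells were quantified 24 h after dosing by RT-PCR, 6-FAM labelling, HpaI digestion and capillary electrophoresis; increases over DMSO baseline were fitted.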

[6] = molecular target: human Thyroid Receptor alpha (THRa1), THRA (gene 7067) (UniProt P10827); experiment: ATG_THRa1_TRANS: Attagene TRANS-FACTORIAL HepG2 Assay for human Thyroid Receptor alpha (THRa1) (AID 2283014)
How it was run: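 Transcripts from GAL4-UAS-driven reporters, measured after 24 h compound exposure by RT-PCR plus capillary electrophoresis of 6-FAM-labeled fragments, were fitted for gain of signal relative to DMSO. Cells: transiently transfected HepG2 expressing NR-Gal4 chimeras.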

[7] = molecular target: Peroxisome proliferator-activated receptor gamma (Homo sapiens) (UniProt P37231); experiment: OT_PPARg_PPARgSRC1_0480: Odyssey Thera (OT) 8-hour Protein-Complementation Assay for Peroxisome Proliferator-activated Receptor Gamma / SRC-1 Co-activator (AID 2283387);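 also: nuclear to cytoplasmic split Venus YFP fluorescence ratio reporting PPARg SRC-1 interaction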
How it was run: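 Split-YFP (IFP1/IFP2) PPARg/SRC-1 reporter, HEK293T, 37 °C, 5% CO2; 8 h compound; formaldehyde fix + Draq5; high-content imaging, N/C ratio, ≥350 cells/image, positive direction vs DMSO.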

[8] = molecular target: Peroxisome proliferator-activated receptor gamma (Homo sapiens) (UniProt P37231); experiment: OT_PPARg_PPARgSRC1_1440: Odyssey Thera (OT) 24-hour Protein-Complementation Assay for Peroxisome Proliferator-activated Receptor Gamma/ SRC-1 Co-activator (AID 2283388);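 also: nuclear to cytoplasmic ratio of reconstituted Venus YFP fluorescence in fixed imaged cells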
How it was run: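 Readout is the 488 nm N/C fluorescence ratio from fixed, Draq5-stained HEK293T cells after 24 h compound exposure. Cells carried transiently transfected PPARg and SRC-1 fused to Venus fragments, transfected 48 h before treatment.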

[9] = molecular target: Nuclear receptor subfamily 1 group I member 3 (Homo sapiens) (UniProt Q14994); experiment: ATG_CAR_TRANS: Attagene TRANS-FACTORIAL HepG2 Assay for human Constitutive Androstane Receptor (CAR) (AID 2282969); settings: HepG2 Attagene TRANS-FACTORIAL CAR reporter;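 also: activators raise reporter mRNA above DMSO so AC50 marks induction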
How it was run: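 HepG2 cells transiently transfected with multiplexed GAL4-UAS reporter units expressing chimeric NR-Gal4 proteins; compound exposure 24 h. Reporter mRNA measured by RT-PCR, 6-FAM labelling, HpaI digestion and capillary electrophoresis; gain-of-signal fitted against DMSO baseline.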

[10] = molecular target: Oxysterols receptor LXR-alpha (Homo sapiens) (UniProt Q13133); experiment: ATG_LXRa_TRANS: Attagene TRANS-FACTORIAL HepG2 Assay for human Liver X Receptor alpha (LXRa) (AID 2282980); settings: HepG2 Attagene TRANS reporter, LXRa transactivation
How it was run: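 Chemical-induced reporter mRNA measured by RT-PCR with fluorescent labelling and capillary electrophoresis after 24 h dosing of transiently transfected HepG2 cells expressing exogenous NR-Gal4 chimeras; increases scored against DMSO baseline.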

[11] = molecular target: Nuclear receptor subfamily 4 group A member 2 (Homo sapiens) (UniProt P43354); experiment: ATG_NURR1_TRANS: Attagene TRANS-FACTORIAL HepG2 Assay for human Nuclear Receptor Related Protein 1 (NURR1) (AID 2282985); settings: HepG2 Attagene TRANS reporter, mRNA readout
How it was run: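 HepG2 cells transiently transfected with GAL4-UAS reporter units and chimeric NR-Gal4 constructs; chemical exposure 24 h. Reporter mRNA quantified by RT-PCR, fluorescent labelling and capillary electrophoresis; gain of signal fitted relative to DMSO baseline.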

[12] = molecular target: human Peroxisome Proliferator-activated Receptor delta (PPARd), PPARD (gene 5467) (UniProt Q03181); experiment: ATG_PPARd_TRANS: Attagene TRANS-FACTORIAL HepG2 Assay for human Peroxisome Proliferator-activated Receptor delta (PPARd) (AID 2283002)
How it was run: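 Multiplexed trans-activation format: HepG2 liver cells expressing exogenous NR-Gal4 chimeras and GAL4-UAS reporters were exposed for 24 h. Reporter mRNA was detected by RT-PCR with capillary electrophoresis fluorescence; activity fitted as gain of signal relative to DMSO.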

[13] = molecular target: human Vitamin D Receptor (VDR), VDR (gene 7421) (UniProt P11473); experiment: ATG_VDR_TRANS: Attagene TRANS-FACTORIAL HepG2 Assay for human Vitamin D Receptor (VDR) (AID 2283022)
How it was run: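 Transactivation by an exogenous VDR-Gal4 chimera in transiently transfected HepG2 cells was measured as reporter transcript level 24 hours after chemical treatment. RT-PCR products were analysed by capillary electrophoresis and fitted in the positive direction relative to DMSO.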

[14] = TOX21_p53_BLA_p2_viability: Viability Assessment in the Tox21 HCT-116 p53 Agonism Beta-lactamase Assay, Phase 2 (AID 2283591);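 also: compound exposure lasted 16 h at 37 °C; actives lower the ATP signal meaning cytotoxicity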
How it was run: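 HCT-116 p53-bla cells (4000/well) rested 5 h at 37C, then received compounds in DMSO (217-fold dilution) for 16 h at 37C, 5% CO2. After the CCF4 read, CellTiter-Glo was added; ATP luminescence was read after 30 min at room temperature.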

[15] = molecular target: Cellular tumor antigen p53 (Homo sapiens) (UniProt P04637); experiment: TOX21_p53_BLA_p2_ratio: Tox21 HCT-116 p53 Agonism Beta-lactamase Assay, Ratio, Phase 2 (AID 2283592)
How it was run: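 Gain-of-signal p53 agonism was scored from the beta-lactamase FRET ratio (460/530 nm, 405 nm excitation) in HCT116 cells treated 16 h at 37C, 5% CO2, with DMSO serving as negative control and baseline.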

[16] = TOX21_p53_BLA_p3_viability: Viability Assessment in the Tox21 HCT-116 p53 Agonism Beta-lactamase Assay, Phase 3 (AID 2283593);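 also: cells exposed to compound for 16 h before reading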
How it was run: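 HCT-116 cells (4000/well) rested 5 h at 37C, then got DMSO compounds by pin tool (217-fold dilution) for 16 h at 37C, 5% CO2. After the bla read, CellTiter-Glo was added and luminescence read at 30 min, room temperature.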

[17] = TOX21_p53_BLA_p5_viability: Viability Assessment in the Tox21 HCT-116 p53 Agonism Beta-lactamase Assay, Phase 5 (AID 2283600)
How it was run: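 After the 460/530 nm beta-lactamase measurement, the wells received an ATP-detection luciferase reagent; signal was read 30 min later at RT. Compound treatment lasted 16 h on cells pre-incubated 5 h post-seeding.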

[18] = molecular target: Bile acid receptor (Homo sapiens) (UniProt Q96RI1); experiment: ATG_IR1_CIS: Attagene CIS-FACTORIAL HepG2 Assay for human Nuclear Receptor Subfamily 1 Group H Member 4 (NR1H4), IR1 submotif (AID 2282946; active = hit-call score of the fitted dose curve at least 0.9, where 1 is the maximum; inactive = score below 0.9); settings: IR1 reporter transcription, actives raise or lower the signal
How it was run: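 Transient MRTU transfection, HepG2; 24 h dosing; RNA → RT-PCR → 6-FAM primer extension → HpaI digest → capillary electrophoresis fluorescence. Gain/loss of signal fitted relative to DMSO.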

[19] = TOX21_p53_BLA_p4_viability: Viability Assessment in the Tox21 HCT-116 p53 Agonism Beta-lactamase Assay, Phase 4 (AID 2283597);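 also: hits lower the luminescence signal meaning cytotoxicity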
How it was run: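 Following a 16 h exposure at 37C, the treated HCT116 wells were first read for the FRET ratio. They were then lysed with CellTiter-Glo, and ATP luminescence was recorded after 30 min at room temperature.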

[20] = ATG_GAL4_TRANS: Attagene TRANS-FACTORIAL HepG2 Assay for GAL4 (Internal Marker) (AID 2282976); settings: HepG2 Attagene TRANS GAL4 internal marker reporter
How it was run: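 In transfected human HepG2 liver cells dosed 24 h, GAL4 reporter mRNA serves as a baseline marker. Detection by RT-PCR with fluorescent capillary electrophoresis, activity fitted upward relative to DMSO.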

Oxysterols receptor LXR-beta (Homo sapiens), sequence (P55055 whole entry, looked up, the tested form may be a part): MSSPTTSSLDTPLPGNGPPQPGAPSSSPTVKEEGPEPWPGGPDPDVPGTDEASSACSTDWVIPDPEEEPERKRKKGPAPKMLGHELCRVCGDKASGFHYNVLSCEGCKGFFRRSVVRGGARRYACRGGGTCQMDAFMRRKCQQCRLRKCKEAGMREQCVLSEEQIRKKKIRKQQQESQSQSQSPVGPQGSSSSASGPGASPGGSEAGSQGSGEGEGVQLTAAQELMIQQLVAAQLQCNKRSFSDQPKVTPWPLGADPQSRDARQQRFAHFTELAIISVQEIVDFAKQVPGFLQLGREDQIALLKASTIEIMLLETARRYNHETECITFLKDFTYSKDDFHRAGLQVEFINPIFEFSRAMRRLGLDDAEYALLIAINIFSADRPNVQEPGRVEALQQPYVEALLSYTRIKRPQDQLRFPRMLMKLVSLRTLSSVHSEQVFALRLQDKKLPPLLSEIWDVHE
human RAR-related Orphan Receptor gamma (RORg), RORC (gene 6097), sequence (P51449 whole entry, looked up, the tested form may be a part): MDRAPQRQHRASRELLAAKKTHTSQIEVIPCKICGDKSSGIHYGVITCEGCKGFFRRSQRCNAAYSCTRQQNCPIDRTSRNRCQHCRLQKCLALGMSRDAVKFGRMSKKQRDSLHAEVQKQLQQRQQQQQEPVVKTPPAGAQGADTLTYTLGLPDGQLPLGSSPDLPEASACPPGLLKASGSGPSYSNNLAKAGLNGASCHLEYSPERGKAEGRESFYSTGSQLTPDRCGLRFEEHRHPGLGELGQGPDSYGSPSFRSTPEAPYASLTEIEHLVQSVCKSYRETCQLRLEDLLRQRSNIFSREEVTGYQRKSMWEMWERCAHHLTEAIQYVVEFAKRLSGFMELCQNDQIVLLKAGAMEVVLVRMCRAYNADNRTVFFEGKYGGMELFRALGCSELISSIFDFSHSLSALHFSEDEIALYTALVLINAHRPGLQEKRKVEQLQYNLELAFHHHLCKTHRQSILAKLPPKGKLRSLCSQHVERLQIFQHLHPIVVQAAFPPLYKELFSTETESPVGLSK
Cellular tumor antigen p53 (Homo sapiens), sequence (P04637 whole entry, looked up): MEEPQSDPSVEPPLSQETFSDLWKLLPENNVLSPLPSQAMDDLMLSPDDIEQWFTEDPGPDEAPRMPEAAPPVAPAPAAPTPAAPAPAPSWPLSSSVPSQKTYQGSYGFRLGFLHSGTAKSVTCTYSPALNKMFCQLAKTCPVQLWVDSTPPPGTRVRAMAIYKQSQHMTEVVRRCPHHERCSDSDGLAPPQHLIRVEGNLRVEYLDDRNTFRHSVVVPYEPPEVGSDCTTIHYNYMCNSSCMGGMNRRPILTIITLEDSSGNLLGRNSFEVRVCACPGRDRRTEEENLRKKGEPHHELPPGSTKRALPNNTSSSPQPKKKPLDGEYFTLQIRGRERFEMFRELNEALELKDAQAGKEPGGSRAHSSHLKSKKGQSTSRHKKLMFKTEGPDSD
Bile acid receptor (Homo sapiens), sequence (Q96RI1 whole entry, looked up): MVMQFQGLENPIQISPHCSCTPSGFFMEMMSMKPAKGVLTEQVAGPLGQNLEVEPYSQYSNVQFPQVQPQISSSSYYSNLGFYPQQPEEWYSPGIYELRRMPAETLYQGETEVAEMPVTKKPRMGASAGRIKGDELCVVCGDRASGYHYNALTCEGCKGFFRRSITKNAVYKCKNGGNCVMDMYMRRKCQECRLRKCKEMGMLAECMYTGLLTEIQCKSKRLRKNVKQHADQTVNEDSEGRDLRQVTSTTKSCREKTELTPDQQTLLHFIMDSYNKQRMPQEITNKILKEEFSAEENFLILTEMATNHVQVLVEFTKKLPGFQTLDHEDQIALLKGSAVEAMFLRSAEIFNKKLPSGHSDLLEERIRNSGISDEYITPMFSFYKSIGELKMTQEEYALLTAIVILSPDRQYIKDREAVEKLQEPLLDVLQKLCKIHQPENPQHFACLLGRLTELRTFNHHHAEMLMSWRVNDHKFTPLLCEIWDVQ
Oxysterols receptor LXR-alpha (Homo sapiens), sequence (Q13133 whole entry, looked up, the tested form may be a part): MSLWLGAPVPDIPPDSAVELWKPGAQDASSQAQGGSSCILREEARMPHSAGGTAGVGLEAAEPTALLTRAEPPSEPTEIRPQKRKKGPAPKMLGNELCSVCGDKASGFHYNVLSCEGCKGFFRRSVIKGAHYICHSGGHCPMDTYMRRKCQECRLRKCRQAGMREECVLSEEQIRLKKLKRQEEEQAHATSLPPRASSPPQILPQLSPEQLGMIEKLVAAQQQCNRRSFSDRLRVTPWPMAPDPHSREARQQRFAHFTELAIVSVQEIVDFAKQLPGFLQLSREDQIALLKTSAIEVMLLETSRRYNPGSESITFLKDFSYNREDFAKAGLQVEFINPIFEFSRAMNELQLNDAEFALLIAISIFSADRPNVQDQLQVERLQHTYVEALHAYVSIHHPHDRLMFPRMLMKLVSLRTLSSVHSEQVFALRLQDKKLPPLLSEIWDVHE
human Thyroid Receptor alpha (THRa1), THRA (gene 7067), sequence (P10827 whole entry, looked up, the tested form may be a part): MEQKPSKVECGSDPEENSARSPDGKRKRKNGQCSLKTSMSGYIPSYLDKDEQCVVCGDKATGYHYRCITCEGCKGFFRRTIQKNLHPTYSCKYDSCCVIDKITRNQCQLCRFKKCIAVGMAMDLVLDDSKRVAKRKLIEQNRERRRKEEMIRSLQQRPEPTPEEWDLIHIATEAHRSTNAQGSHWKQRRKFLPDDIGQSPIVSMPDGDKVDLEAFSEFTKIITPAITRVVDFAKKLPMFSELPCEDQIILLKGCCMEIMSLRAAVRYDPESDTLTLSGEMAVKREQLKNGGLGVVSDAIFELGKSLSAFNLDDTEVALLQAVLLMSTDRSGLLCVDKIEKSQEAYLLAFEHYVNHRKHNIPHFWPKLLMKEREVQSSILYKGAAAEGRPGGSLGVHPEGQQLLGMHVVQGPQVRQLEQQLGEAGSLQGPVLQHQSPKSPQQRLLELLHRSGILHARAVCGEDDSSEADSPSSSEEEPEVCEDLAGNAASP
Nuclear receptor subfamily 1 group I member 3 (Homo sapiens), sequence (Q14994 whole entry, looked up, the tested form may be a part): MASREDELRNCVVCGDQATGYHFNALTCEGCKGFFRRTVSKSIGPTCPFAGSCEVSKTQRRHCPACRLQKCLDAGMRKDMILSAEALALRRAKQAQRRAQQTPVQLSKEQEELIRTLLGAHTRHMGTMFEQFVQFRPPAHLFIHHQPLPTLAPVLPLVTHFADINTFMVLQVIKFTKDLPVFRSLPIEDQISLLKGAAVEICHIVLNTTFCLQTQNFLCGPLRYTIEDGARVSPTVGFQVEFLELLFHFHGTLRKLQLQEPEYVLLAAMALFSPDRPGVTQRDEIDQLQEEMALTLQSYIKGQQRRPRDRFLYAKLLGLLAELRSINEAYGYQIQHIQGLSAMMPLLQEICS
human Peroxisome Proliferator-activated Receptor delta (PPARd), PPARD (gene 5467), sequence (Q03181 whole entry, looked up, the tested form may be a part): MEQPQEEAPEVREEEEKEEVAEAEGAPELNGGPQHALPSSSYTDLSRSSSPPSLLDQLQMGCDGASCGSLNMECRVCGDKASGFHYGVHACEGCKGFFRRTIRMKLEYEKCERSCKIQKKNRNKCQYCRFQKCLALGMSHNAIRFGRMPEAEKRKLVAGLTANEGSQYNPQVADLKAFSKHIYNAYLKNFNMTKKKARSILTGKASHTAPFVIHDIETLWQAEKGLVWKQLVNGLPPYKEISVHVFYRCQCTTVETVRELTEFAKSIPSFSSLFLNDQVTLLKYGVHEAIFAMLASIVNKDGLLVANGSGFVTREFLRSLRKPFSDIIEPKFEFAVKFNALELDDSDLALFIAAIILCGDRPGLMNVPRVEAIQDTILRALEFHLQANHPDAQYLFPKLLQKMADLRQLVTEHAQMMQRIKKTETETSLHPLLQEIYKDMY
human Peroxisome Proliferator-activated Receptor alpha (PPARa), PPARA (gene 5465), sequence (Q07869 whole entry, looked up, the tested form may be a part): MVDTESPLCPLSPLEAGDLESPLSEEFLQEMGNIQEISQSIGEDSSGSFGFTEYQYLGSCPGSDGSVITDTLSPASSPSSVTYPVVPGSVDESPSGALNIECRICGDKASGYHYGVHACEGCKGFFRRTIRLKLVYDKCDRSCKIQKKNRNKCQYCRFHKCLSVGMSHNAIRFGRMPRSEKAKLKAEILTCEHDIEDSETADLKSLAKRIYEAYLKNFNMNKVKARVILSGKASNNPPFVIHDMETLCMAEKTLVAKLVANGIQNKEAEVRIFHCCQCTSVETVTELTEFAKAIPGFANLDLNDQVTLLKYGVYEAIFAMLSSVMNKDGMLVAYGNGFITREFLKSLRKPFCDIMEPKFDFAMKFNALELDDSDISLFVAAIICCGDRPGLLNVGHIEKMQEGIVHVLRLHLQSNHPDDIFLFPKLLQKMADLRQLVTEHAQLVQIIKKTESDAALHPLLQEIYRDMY
Nuclear receptor subfamily 4 group A member 2 (Homo sapiens), sequence (P43354 whole entry, looked up, the tested form may be a part): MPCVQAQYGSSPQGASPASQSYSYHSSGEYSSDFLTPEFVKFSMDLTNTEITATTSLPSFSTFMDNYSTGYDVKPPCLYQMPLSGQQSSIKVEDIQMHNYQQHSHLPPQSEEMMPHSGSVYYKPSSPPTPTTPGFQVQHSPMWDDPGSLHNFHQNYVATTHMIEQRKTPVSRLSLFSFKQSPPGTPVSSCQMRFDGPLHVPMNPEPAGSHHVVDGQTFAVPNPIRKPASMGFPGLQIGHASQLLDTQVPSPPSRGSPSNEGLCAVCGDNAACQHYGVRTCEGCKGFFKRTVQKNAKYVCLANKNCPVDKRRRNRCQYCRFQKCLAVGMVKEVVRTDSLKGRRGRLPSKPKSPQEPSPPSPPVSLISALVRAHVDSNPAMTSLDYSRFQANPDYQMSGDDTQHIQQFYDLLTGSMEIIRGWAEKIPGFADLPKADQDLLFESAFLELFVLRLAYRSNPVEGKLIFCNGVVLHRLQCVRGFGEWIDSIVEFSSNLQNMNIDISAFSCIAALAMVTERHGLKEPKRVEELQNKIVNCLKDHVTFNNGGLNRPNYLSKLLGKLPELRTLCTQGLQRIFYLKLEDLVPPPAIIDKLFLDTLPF

## O=P1(NCCCl)OCCCN1CCCl (configuration not stated)
[1]
  outcome: inactive
[2]
  outcome: inactive
[3]
  outcome: inactive
[4]
  AC50: 37.7 µM (active)

## O=C(O)CCl
[1]
  outcome: inactive
[3]
  outcome: inactive
[5]
  outcome: inactive
[6]
  outcome: inactive
[7]
  outcome: inactive
[8]
  outcome: inactive
[4]
  outcome: inactive

## C[C@]12CC[C@H]3[C@@H](CC[C@@]45O[C@@H]4C(O)=C(C#N)C[C@]35C)[C@@H]1CC[C@@H]2O
[9]
  outcome: inactive
[10]
  outcome: inactive
[2]
  outcome: inactive
[11]
  outcome: inactive
[12]
  outcome: inactive
[6]
  outcome: inactive
[13]
  outcome: inactive
[14]
  outcome: inactive
[15]
  AC50: 64.6 µM (active) and 35.9 µM (active)
[16]
  outcome: inactive
[17]
  outcome: inactive

## O=[N+]([O-])C=Cc1ccccc1
[18]
  AC50: 46.8 µM (active)
[9]
  outcome: inactive
[2]
  outcome: inactive
[3]
  outcome: inactive
[5]
  outcome: inactive
[6]
  outcome: inactive
[13]
  outcome: inactive
[14]
  AC50: 27.2 µM (active)
[15]
  AC50: 8.76 µM (active)
[16]
  outcome: inactive
[17]
  outcome: inactive
[4]
  outcome: inactive

## O=C1C(Cl)=C(Cl)C(=O)C(Cl)=C1Cl
[18]
  AC50: 72.4 µM (active)
[9]
  outcome: inactive
[10]
  outcome: inactive
[2]
  outcome: inactive
[11]
  outcome: inactive
[3]
  outcome: inactive
[12]
  outcome: inactive
[5]
  outcome: inactive
[6]
  outcome: inactive
[13]
  outcome: inactive
[14]
  AC50: 58.9 µM (active)
  outcome: inactive
[16]
  AC50: 21.6 µM (active) and 44.2 µM (active)
[19]
  AC50: 73.4 µM (active) and 73.7 µM (active)
[17]
  AC50: 57.6 µM (active) and 56.4 µM (active)
[4]
  AC50: 81.6 µM (active)

## CCCCCCCCCCCC#N
[18]
  AC50: 165 µM (active)
[9]
  outcome: inactive
[1]
  outcome: inactive
[10]
  outcome: inactive
[11]
  outcome: inactive
[3]
  outcome: inactive
[12]
  outcome: inactive
[6]
  outcome: inactive
[17]
  outcome: inactive
[4]
  outcome: inactive

## CN1C(=O)CCS(=O)(=O)C1c1ccc(Cl)cc1 (configuration not stated)
[20]
  outcome: inactive
[3]
  outcome: inactive
[12]
  outcome: inactive
[6]
  outcome: inactive

## CCCCNP(N)(N)=S
[18]
  outcome: inactive
[1]
  outcome: inactive
[2]
  outcome: inactive
[11]
  outcome: inactive
[12]
  outcome: inactive
[6]
  outcome: inactive
[14]
  outcome: inactive
[15]
  outcome: inactive
[19]
  outcome: inactive
[17]
  outcome: inactive
[4]
  outcome: inactive

## O=C(CCN1CC1)OCC(CO)(COC(=O)CCN1CC1)COC(=O)CCN1CC1
[18]
  outcome: inactive
[20]
  outcome: inactive
[15]
  outcome: inactive
[16]
  outcome: inactive
[17]
  outcome: inactive
[4]
  AC50: 63.1 µM (active)

## ClCCCCCCCl
[10]
  outcome: inactive
[2]
  outcome: inactive
[11]
  outcome: inactive
[3]
  outcome: inactive
[5]
  outcome: inactive
[13]
  outcome: inactive

## CCC(C)(C)O
[9]
  outcome: inactive
[20]
  outcome: inactive
[11]
  outcome: inactive
[5]
  outcome: inactive
[4]
  outcome: inactive

## CC=Cc1ccc2c(c1)OCO2
[9]
  outcome: inactive
[1]
  outcome: inactive
[2]
  outcome: inactive
[11]
  outcome: inactive
[12]
  outcome: inactive
[5]
  outcome: inactive
[6]
  outcome: inactive
[13]
  outcome: inactive
[15]
  outcome: inactive
[16]
  outcome: inactive
[19]
  outcome: inactive
[4]
  outcome: inactive

## CCCCOP(=O)(O)OCCCC
[18]
  outcome: inactive
[10]
  outcome: inactive
[2]
  outcome: inactive
[3]
  outcome: inactive
[12]
  outcome: inactive
[6]
  outcome: inactive
[4]
  AC50: 20.3 µM (active)

## NNc1ccccc1
[9]
  outcome: inactive
[2]
  outcome: inactive
[11]
  outcome: inactive
[3]
  outcome: inactive
[6]
  outcome: inactive
[4]
  outcome: inactive
